This is an account of results in PubChem BioAssay (EPA / NIEHS).

Records with an inconclusive call do not appear. Activity calls are given as the source filed them. Rule for the calls, unless noted: active = hit-call score of the fitted dose curve at least 0.9, where 1 is the maximum; inactive = score below 0.9.

For assay [1], the target named is Myc proto-oncogene protein (Homo sapiens) (UniProt P01106). As to the kind of experiment: ATG_Myc_CIS: Attagene CIS-FACTORIAL HepG2 Assay for human Myelocytomatosis (Myc) Proto-Oncogene Transcription Factor (AID 2282990). The conditions noted are these: HepG2, Attagene cis-reporter transcription factor activity; actives raise or lower the signal. In short, it runs like this: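 Read-out: fluorescent reporter mRNA fragments resolved by capillary electrophoresis after RT-PCR. Human HepG2 liver cells carried transfected cis-element reporter units and were dosed for 24 h. Gain or loss of signal fitted relative to DMSO baseline.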

A short description of assay [2]: ATG_NRF2_ARE_CIS: Attagene CIS-FACTORIAL HepG2 Assay for human Nuclear Factor Erythroid 2 Related Factor 2 (NFR2) response to Antioxidant Response Elements (ARE) (AID 2282992). The note with it: HepG2 Attagene ARE/NRF2 reporter, transcription factor activity; actives raise or lower the signal. In short, it runs like this:
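Using transiently transfected HepG2 cells exposed for 24 h, reporter mRNA levels were determined by RT-PCR with fluorescent primer extension and capillary electrophoresis, analysed for gain or loss of signal against DMSO.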

Assay [3] can be described thus: BSK_3C_TissueFactor: BioMAP Diversity Plus: 3C Assay for Tissue Factor Biomarker Activity (AID 2282997). The conditions noted are these: BioMAP 3C HUVEC, tissue factor biomarker readout; actives raise or lower the signal. In short, it runs like this:
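Readout: Tissue Factor ELISA. Cells: human primary umbilical vein endothelium. Time: 24 h after dosing. Analysis: bidirectional fit, DMSO baseline.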

Assay [4] is described as follows: BSK_3C_uPAR: BioMAP Diversity Plus: 3C Assay for Urokinase-type plasminogen activator receptor (uPAR) Biomarker Activity (AID 2282998). The note with it: BioMAP 3C HUVEC, uPAR biomarker ELISA; actives raise or lower the signal. In short, it runs like this:
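Dose primary human umbilical vein endothelial cells, incubate 24 h, measure cell-surface uPAR by ELISA, then fit the signal in both directions against the DMSO negative control.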
Background: An ELISA detects its analyte on a solid surface through an enzyme-linked reagent.

Assay [5] can be described thus: BSK_4H_Eotaxin3: BioMAP Diversity Plus: 4H Assay for Eotaxin 3 Biomarker Activity (AID 2283000).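 For outcome: CCL26 protein level quantified by ELISA in parallel with SRB cytotoxicity check.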 The note with it: primary human endothelial cells (HUVEC); actives raise or lower the signal. In short, it runs like this:
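HUVEC, 24 h post-dose, ELISA for Eotaxin-3/CCL26. Gain or loss of signal fitted bidirectionally vs DMSO baseline.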

Read-out in assay [6]: Intercellular Adhesion Molecule 1 (ICAM1), ICAM1 (gene 3383)
The assay can be described thus: BSK_3C_ICAM1: BioMAP Diversity Plus: 3C Assay for Intercellular Adhesion Molecule 1 (ICAM1) Biomarker Activity (AID 2283003). The note with it: primary human endothelial cells (HUVEC); actives raise or lower the signal. In short, it runs like this:
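ELISA readout of ICAM1 in human umbilical vein endothelial cells in the 3C system, taken 24 h post-dose. Gain or loss of signal versus DMSO was fitted in both directions, with SRB total-protein staining run in parallel.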

Assay [7] concerns the target human Retinoic Acid Receptor beta (RARb), RARB (gene 5915) (UniProt P10826). As to the kind of experiment: ATG_RARb_TRANS: Attagene TRANS-FACTORIAL HepG2 Assay for human Retinoic Acid Receptor beta (AID 2283004; active = hit-call score of the fitted dose curve at least 0.9, where 1 is the maximum). In short, it runs like this:
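HepG2 cells transiently transfected with multiplexed GAL4-UAS reporter units expressing chimeric NR–Gal4 fusions; 24 h compound exposure. Reporter mRNA quantified by RT-PCR, 6-FAM labelling, HpaI digestion and capillary electrophoresis; gain-of-signal fitted against DMSO baseline.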

Assay [8] deals with Retinoic acid receptor alpha (Homo sapiens) (UniProt P10276). The assay can be described thus: ATG_RARa_TRANS: Attagene TRANS-FACTORIAL HepG2 Assay for human Retinoic Acid Receptor alpha (RARa) (AID 2283005; active = hit-call score of the fitted dose curve at least 0.9, where 1 is the maximum). In short, it runs like this: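 HepG2 transiently transfected with multiplex GAL4-UAS reporter units including a human RARa–GAL4 chimera; 24 h compound exposure. Reporter mRNA quantified by RT-PCR, 6-FAM labeling and capillary electrophoresis; gain of signal versus DMSO.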

Assay [9] is described as follows: BSK_3C_Proliferation: Cell Proliferation Assessment in the BioMAP Diversity Plus: 3C Assay (AID 2283006).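 For AC50: potency may reflect either rise or fall in cell number versus DMSO.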 The conditions noted are these: primary human endothelial cells (HUVEC). In short, it runs like this:
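Proliferation as total protein: sulforhodamine B (0.1%) stain of TCA-fixed subconfluent human umbilical vein endothelial cells, absorbance 560 nm, 48 h after dosing. Activity fitted in both directions against DMSO baseline.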

Assay [10] addresses Peroxisome proliferator-activated receptor gamma (Homo sapiens) (UniProt P37231). As to the kind of experiment: ATG_PPARg_TRANS: Attagene TRANS-FACTORIAL HepG2 Assay for human Peroxisome Proliferator-activated Receptor-gamma (PPARg) (AID 2283007; active = hit-call score of the fitted dose curve at least 0.9, where 1 is the maximum). In short, it runs like this:
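Endpoint reflects upward reporter mRNA change versus DMSO controls. Setup: transiently transfected HepG2, GAL4-UAS reporters driven by chimeric NR-Gal4, 24 h incubation, RT-PCR with capillary electrophoresis read-out.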

The target of assay [11] is Nuclear receptor subfamily 1 group I member 2 (Homo sapiens) (UniProt O75469). The assay can be described thus: ATG_PXR_TRANS: Attagene TRANS-FACTORIAL HepG2 Assay for human Pregnane X Receptor (PXR) (AID 2283008; active = hit-call score of the fitted dose curve at least 0.9, where 1 is the maximum). In short, it runs like this: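 Multiplexed TRANS reporter panel in HepG2; this component tracks PXR-Gal4-driven reporter mRNA after 24 h dosing, measured by RT-PCR with capillary electrophoresis fluorescence, fitted against DMSO.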

In assay [12] the target is human Retinoic Acid Receptor gamma (RARg), RARG (gene 5916) (UniProt P13631). The assay can be described thus: ATG_RARg_TRANS: Attagene TRANS-FACTORIAL HepG2 Assay for human Retinoic Acid Receptor gamma (RARg) (AID 2283009; active = hit-call score of the fitted dose curve at least 0.9, where 1 is the maximum). In short, it runs like this: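 Transactivation of exogenous RARg-Gal4 fusion measured as reporter transcript induction after 24 h in transfected HepG2 cells. RNA reverse-transcribed, amplified, fluorescently labeled and resolved by capillary electrophoresis; increase relative to DMSO.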

The target of assay [13] is human Peroxisome Proliferator-activated Receptor delta (PPARd), PPARD (gene 5467) (UniProt Q03181). The assay can be described thus: ATG_PPARd_TRANS: Attagene TRANS-FACTORIAL HepG2 Assay for human Peroxisome Proliferator-activated Receptor delta (PPARd) (AID 2283002; active = hit-call score of the fitted dose curve at least 0.9, where 1 is the maximum). In short, it runs like this:
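Read-out: reporter mRNA induction, quantified by fluorescent RT-PCR products resolved by capillary electrophoresis. Human HepG2 liver cells carried transiently transfected Gal4-UAS reporter constructs with chimeric NR-Gal4 fusions. Cells were dosed for 24 h; DMSO served as baseline.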

Assay [14] concerns the target Cellular tumor antigen p53 (Homo sapiens) (UniProt P04637). The assay can be described thus: ATG_p53_CIS: Attagene CIS-FACTORIAL HepG2 Assay for human p53 Transcription Factor (AID 2282994). The conditions noted are these: HepG2 p53 cis-element reporter, Attagene mRNA; actives raise or lower the signal. In short, it runs like this:
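In HepG2 cells, reporter transcription units under cis-regulatory promoters were transiently introduced. Following 24 h treatment, RNA was processed to labelled, digested cDNA fragments read by capillary electrophoresis; fitting was bidirectional versus DMSO.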

Assay [15] in a line: BSK_3C_VCAM1: BioMAP Diversity Plus: 3C Assay for Vascular cell adhesion molecule 1 (VCAM1) Biomarker Activity (AID 2282999). The note with it: BioMAP 3C HUVEC, VCAM1 ELISA, cytokine-stimulated; actives raise or lower the signal. In short, it runs like this: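 HUVEC primary cells, 24 h compound exposure; VCAM-1 by ELISA; gain/loss of signal fitted bidirectionally vs DMSO baseline.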

Assay [16] concerns the target human RAR-related Orphan Receptor beta (RORb), RORB (gene 6096) (UniProt Q92753). The assay can be described thus: ATG_RORb_TRANS: Attagene TRANS-FACTORIAL HepG2 Assay for human RAR-related Orphan Receptor beta (RORb) (AID 2283010; active = hit-call score of the fitted dose curve at least 0.9, where 1 is the maximum). In short, it runs like this:
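Read-out is reporter mRNA induction, quantified by RT-PCR with fluorescent capillary electrophoresis, 24 h post-dose in transiently transfected HepG2 expressing exogenous NR-Gal4 chimera. Activity fitted upward versus DMSO.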

The target in assay [17] is human RAR-related Orphan Receptor gamma (RORg), RORC (gene 6097) (UniProt P51449). As to the kind of experiment: ATG_RORg_TRANS: Attagene TRANS-FACTORIAL HepG2 Assay for human RAR-related Orphan Receptor gamma (RORg) (AID 2283011; active = hit-call score of the fitted dose curve at least 0.9, where 1 is the maximum). In short, it runs like this: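 Readout: reporter transcript induction (RT-PCR, fluorescent primer extension, capillary electrophoresis) after 24 h compound exposure of transiently transfected HepG2 cells carrying a RORg-Gal4 chimera and GAL4-UAS reporters; DMSO served as baseline, with increasing signal fitted.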
Chain of human RAR-related Orphan Receptor gamma (RORg), RORC (gene 6097) (P51449 whole entry, looked up, the tested form may be a part): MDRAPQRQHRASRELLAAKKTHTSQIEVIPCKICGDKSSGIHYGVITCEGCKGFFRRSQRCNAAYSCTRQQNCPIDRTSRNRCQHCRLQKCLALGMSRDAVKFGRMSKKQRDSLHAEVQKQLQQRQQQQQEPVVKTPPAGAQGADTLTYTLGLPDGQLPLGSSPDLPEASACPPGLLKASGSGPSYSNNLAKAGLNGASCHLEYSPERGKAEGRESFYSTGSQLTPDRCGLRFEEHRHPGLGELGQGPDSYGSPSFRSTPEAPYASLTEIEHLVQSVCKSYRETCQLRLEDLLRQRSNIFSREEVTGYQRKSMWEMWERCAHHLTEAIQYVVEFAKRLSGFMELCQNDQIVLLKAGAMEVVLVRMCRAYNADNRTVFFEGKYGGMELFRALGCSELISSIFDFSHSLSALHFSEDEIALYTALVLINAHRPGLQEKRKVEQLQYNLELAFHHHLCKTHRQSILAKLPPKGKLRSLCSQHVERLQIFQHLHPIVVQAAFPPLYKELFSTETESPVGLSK

Chain of human RAR-related Orphan Receptor beta (RORb), RORB (gene 6096) (Q92753 whole entry, looked up, the tested form may be a part): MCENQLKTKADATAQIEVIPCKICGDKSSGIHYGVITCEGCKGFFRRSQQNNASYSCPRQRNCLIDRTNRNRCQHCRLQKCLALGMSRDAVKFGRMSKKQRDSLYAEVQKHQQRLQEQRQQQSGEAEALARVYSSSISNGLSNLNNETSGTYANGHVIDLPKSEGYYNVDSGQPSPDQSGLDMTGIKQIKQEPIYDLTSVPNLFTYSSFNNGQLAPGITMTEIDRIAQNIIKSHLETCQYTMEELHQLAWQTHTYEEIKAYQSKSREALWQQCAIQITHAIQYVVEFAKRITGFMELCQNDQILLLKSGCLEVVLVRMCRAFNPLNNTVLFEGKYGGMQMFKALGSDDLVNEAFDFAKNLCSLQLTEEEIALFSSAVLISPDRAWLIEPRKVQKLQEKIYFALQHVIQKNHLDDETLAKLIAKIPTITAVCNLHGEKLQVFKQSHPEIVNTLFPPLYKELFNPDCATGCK
Chain of Myc proto-oncogene protein (Homo sapiens) (P01106 whole entry, looked up, the tested form may be a part): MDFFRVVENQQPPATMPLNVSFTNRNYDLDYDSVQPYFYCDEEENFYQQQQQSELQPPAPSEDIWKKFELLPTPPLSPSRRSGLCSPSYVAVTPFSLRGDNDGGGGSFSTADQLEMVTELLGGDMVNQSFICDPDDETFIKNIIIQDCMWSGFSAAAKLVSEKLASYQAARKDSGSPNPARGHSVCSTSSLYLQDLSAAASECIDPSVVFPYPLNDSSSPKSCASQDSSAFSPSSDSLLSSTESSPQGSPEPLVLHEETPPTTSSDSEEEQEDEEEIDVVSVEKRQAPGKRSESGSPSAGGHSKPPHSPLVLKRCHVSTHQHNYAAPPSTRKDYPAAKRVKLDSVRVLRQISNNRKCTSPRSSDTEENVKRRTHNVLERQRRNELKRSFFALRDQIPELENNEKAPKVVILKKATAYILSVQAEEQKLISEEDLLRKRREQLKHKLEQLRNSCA
Chain of Cellular tumor antigen p53 (Homo sapiens) (P04637 whole entry, looked up, the tested form may be a part): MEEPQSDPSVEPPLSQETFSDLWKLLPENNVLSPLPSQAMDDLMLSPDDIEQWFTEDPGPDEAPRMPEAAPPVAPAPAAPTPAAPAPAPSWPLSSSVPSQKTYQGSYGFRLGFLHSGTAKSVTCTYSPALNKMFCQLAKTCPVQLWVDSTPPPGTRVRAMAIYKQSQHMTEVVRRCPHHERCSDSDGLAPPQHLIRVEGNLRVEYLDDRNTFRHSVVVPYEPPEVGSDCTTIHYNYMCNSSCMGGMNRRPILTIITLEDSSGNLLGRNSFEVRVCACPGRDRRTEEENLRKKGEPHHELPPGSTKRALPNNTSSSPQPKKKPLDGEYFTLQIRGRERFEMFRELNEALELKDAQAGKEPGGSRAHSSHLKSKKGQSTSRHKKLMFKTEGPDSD
Chain of human Peroxisome Proliferator-activated Receptor delta (PPARd), PPARD (gene 5467) (Q03181 whole entry, looked up, the tested form may be a part): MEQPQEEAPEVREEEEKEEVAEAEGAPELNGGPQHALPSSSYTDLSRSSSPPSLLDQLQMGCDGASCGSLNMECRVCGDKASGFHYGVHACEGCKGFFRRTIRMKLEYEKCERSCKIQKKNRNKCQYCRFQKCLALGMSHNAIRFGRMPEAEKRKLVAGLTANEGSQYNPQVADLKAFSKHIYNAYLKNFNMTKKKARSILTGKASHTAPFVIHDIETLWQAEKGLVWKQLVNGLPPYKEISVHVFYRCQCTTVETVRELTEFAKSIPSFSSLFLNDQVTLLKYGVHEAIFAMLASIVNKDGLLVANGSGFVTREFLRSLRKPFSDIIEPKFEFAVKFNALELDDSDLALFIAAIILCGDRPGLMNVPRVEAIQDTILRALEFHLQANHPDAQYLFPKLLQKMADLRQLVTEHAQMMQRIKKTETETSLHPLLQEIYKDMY
Chain of Nuclear receptor subfamily 1 group I member 2 (Homo sapiens) (O75469 whole entry, looked up, the tested form may be a part): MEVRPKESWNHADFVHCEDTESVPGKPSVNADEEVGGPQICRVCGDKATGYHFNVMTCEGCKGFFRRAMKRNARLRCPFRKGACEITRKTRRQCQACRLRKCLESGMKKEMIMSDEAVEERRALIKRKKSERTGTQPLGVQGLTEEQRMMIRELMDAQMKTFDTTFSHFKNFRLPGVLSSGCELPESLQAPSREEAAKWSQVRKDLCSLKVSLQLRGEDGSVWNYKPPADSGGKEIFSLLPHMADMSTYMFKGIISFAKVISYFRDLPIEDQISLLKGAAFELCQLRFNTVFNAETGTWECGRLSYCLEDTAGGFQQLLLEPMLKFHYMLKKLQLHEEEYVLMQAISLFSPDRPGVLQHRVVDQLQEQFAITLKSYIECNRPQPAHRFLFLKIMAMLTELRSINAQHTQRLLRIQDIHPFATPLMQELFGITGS
Chain of human Retinoic Acid Receptor gamma (RARg), RARG (gene 5916) (P13631 whole entry, looked up, the tested form may be a part): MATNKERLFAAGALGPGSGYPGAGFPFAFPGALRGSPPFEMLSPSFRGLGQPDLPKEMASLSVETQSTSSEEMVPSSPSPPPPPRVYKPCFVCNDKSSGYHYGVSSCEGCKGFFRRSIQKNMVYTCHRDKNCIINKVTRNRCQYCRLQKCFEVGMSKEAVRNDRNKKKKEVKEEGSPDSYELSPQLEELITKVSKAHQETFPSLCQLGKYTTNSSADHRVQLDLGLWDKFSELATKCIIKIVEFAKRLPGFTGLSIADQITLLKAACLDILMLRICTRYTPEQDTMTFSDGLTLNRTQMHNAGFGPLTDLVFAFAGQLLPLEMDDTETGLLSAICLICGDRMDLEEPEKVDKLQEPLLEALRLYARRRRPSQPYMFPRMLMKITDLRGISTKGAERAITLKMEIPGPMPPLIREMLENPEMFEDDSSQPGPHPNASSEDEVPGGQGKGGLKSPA
Chain of human Retinoic Acid Receptor beta (RARb), RARB (gene 5915) (P10826 whole entry, looked up, the tested form may be a part): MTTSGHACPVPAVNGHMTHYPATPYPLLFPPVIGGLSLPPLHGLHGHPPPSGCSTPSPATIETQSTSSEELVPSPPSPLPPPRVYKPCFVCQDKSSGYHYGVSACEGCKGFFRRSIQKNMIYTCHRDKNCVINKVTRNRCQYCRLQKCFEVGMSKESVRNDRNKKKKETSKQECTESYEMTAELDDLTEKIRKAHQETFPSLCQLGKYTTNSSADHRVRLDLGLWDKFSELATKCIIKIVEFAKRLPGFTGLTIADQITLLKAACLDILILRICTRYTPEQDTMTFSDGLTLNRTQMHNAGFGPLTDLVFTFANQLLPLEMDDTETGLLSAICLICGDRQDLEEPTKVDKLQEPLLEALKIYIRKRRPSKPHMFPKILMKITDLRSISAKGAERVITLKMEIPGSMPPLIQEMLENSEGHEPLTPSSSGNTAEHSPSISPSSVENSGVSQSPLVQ
Chain of Retinoic acid receptor alpha (Homo sapiens) (P10276 whole entry, looked up, the tested form may be a part): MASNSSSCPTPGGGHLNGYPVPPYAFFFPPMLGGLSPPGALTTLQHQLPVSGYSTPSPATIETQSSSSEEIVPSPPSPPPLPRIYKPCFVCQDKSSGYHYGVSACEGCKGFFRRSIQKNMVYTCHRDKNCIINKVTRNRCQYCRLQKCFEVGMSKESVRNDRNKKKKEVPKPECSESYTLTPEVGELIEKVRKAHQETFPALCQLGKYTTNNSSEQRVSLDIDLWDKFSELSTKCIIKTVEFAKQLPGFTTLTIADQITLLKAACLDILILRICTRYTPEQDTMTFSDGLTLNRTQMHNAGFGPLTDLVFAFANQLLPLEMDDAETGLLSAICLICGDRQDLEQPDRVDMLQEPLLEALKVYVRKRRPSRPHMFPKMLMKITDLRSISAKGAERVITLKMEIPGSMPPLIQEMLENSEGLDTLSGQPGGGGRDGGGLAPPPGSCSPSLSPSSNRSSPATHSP
Chain of Peroxisome proliferator-activated receptor gamma (Homo sapiens) (P37231 whole entry, looked up, the tested form may be a part): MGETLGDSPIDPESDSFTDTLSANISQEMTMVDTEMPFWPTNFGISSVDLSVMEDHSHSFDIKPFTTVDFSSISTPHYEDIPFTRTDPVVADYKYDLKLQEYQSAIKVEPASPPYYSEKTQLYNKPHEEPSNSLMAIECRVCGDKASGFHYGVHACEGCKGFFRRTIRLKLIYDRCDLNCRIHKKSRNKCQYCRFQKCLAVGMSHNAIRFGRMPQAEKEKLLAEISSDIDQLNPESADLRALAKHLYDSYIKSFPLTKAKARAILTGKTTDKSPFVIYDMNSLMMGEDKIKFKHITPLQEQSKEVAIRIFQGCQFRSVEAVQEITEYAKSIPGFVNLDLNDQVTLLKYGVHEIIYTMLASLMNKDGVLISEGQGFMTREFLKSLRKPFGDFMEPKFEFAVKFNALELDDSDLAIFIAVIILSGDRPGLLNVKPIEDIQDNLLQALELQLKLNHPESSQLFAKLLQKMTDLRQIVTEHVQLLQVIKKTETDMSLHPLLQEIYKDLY

Consider `COCCOCCOCCOC`, for which the molecule was classed as inactive in assay [1], in assay [2], in assay [3], in assay [4], in assay [5] and in assay [6]. For the same molecule, the molecule was called inactive in assay [7], in [8], in assay [9], in [10], in assay [11] and in assay [12].
As to `CC1(C)C(=O)N(Br)C(=O)N1Br`, the call in assay [1], in [4], in assay [5], in assay [13], in assay [6] and in assay [9] was inactive. For the same molecule, the AC50 (as a rule, the concentration at which the activity in the assay is half-maximal) in assay [2] is 52.4 µM (active).
In the case of `O=P(OC(CCl)CCl)(OC(CCl)CCl)OC(CCl)CCl`, the AC50 in assay [1] is 143 µM (active); in assay [14], 39.3 µM (active); in assay [3] it was 8.26 µM (active); in assay [9], 10.6 µM (active); in assay [11], 0.377 µM (active). Moreover, the result in assay [2], in assay [4], in assay [15], in assay [5], in assay [6] and in [12] was inactive.
For `Cc1ccc(N)cc1O`, the outcome in assay [1], in [4], in [15], in [13], in assay [6] and in assay [7] was inactive. The result in assay [9], in assay [11], in assay [16] and in assay [17] was inactive. Moreover, the AC50 in assay [2] is 22.3 µM (active); in assay [5], 20 µM (active).
Turning to `COC(=O)c1c(Cl)c(Cl)c(C(=O)OC)c(Cl)c1Cl`, the molecule was called inactive in assay [1], in assay [2], in assay [3], in [4], in assay [5] and in [13]. Further, the outcome in assay [6], in [11] and in assay [17] was inactive. Also, the AC50 in assay [9] is 14.6 µM (active).
As for `CC1=CC(=O)CC(C)(C)C1`, the result in [1], in [2], in [14], in assay [4], in assay [15] and in assay [5] was inactive. The result in assay [6], in assay [9], in [11] and in assay [16] was inactive.
As to `CCCCC(CC)COC(=O)CCCCCCCCC(=O)OCC(CC)CCCC` (centres undefined), the molecule was called inactive in [1], in assay [2], in assay [14], in assay [3], in [4] and in [5]. In addition, the result in [13], in assay [6], in [9], in assay [11], in assay [16] and in assay [17] was inactive.
